# This is part of a sample that, as a whole, favours compounds with a hit. Of some 83,000 tested, about 20% had one in any assay.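 In brief: 96-well plates, 48 h treatment, single concentration, percent growth endpoint.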 Calls of active or inactive are those of the source.
# Test system: TK-10 renal
# Assay: NCI-60 one-dose screen, 48 h (100 = growth as untreated, 0 = no growth, -100 = all killed)
# Settings: 10 µM unless noted
# Description: Growth inhibition of the TK-10 human tumor cell line is measured as a screen for anti-cancer activity. Cells are grown in 96 well plates and exposed to the test compound for 48 hours. Compounds are tested at a single concentration, which is 10^-5 M for most compounds. The reported endpoint is percent growth (GI% or GIPRCNT), where numbers from 0 - 100% represent growth inhibition, and numbers from -100% - 0 represent cell death. For example, a value of 40 represents 60% growth inhibition. A value of 0 means no net growth occurred over the course of the experiment. A value of -40 indicates 40% of cells at the beginning of the experiment died by the end of the experiment. A value of -100 means all cells are dead at the end of the experiment.
# NCI-60 Human Tumor Cell Lines Screen was performed using the standard one-dose NCI protocol, which is described in more detail at https://dtp.cancer.gov/discovery_development/nci-60/default.htm.
# Compounds with GIPRCNT values below 10 were considered active. Activity score was based on GIPRCNT using the following formula: […]
# Score is 0 for GIPRCNT values of 100 or above, 50 for GIPRCNT values of 0, and 100 for GIPRCNT values of -100.
row,Structure (SMILES),growth
1,CCOC(=O)COc1c(C)cc(SSc2cc(C)c(OCC(=O)OCC)c(C)c2)cc1C,87.5% (inactive)
2,C=C(C)[C@@H]1CC[C@]2(C(=O)NCCNCCNC(=O)OC(C)(C)C)CC[C@]3(C)[C@H](CC[C@@H]4[C@@]5(C)CCC(=O)C(C)(C)[C@@H]5CC[C@]43C)[C@@H]12,54% [100 µM] (inactive)
3,O=S(=O)(NCCCNc1nccc(-c2c(-c3cccc(F)c3)nc3occn23)n1)c1cccc2ccccc12,55.6% (inactive)
4,O=C(N[C@@H]1CCCc2ccccc21)[C@H](CCC(=O)N1CCN(C2CCCCC2)CC1)N1C(=O)[C@@H](N2C(=O)OC[C@@H]2c2ccccc2)[C@H]1/C=C/c1ccccc1,47% (inactive)
5,O=C1CN(Cc2ccc(C(=O)NO)cc2)C(=O)[C@@H](Cc2ccccc2)N1,106% (inactive)
6,COc1ccc(C2=C(c3cn(C)c4ccccc34)C(=O)OC2)cc1OC,61.4% (inactive)
7,CC1(C)CC[C@]23CC[C@]4(C)[C@H](CC[C@@H]5[C@@]6(C)C/C(=C/c7cccnc7)C(=O)C(C)(C)[C@@H]6CC[C@]54C)[C@H]2[C@H]1OC3=O,55% [100 µM] (inactive)
8,O=C(NCCCNC(=O)OCc1ccc2cccc(O)c2n1)OCc1ccc2cccc(O)c2n1,49.6% (inactive)
9,O=C(OCc1ccc2c(Cl)cc(Cl)c(O)c2n1)N1CCN(C(=O)c2cc3cc(F)ccc3[nH]2)CC1,63.7% (inactive)
10,O=C(OCc1ccc2c(Cl)cc(Cl)c(O)c2n1)N1CCNCC1,52.1% (inactive)
11,COc1ccccc1S(=O)Nc1ccccc1 (stereo not given),101% (inactive)
12,O=C(Oc1ccc(Cl)cc1[N+](=O)[O-])Oc1ccc(Cl)cc1[N+](=O)[O-],120% (inactive)
13,Cn1cc(-c2nnc(-c3cn(C)c4ncc(Br)cc34)o2)c2ccccc21,114% (inactive)
14,O=C(O)c1cccc(CN2CCN(c3cc4c(cc3F)c(=O)c(C(=O)O)cn4C3CC3)CC2)c1O,96.6% (inactive)
15,CC1(C(=O)O)CCC(N)(C(=O)O)C1(C)C (stereo not given),101% (inactive)
16,Clc1ccccc1/C=N\Nc1ccccn1,66.7% (inactive)
17,CCOC(=O)c1c[nH]c2cc(OCC3CC3)c(OCC3CC3)cc2c1=O,126% (inactive)
18,CCN(CC)c1ccc(/C=C/c2ccc3cc(C)ccc3[n+]2CC)cc1,-4.22% (active)
19,O=C(O)c1cn(C2CC2)c2cc(N3CCN(Cc4cc(Cl)ccc4O)CC3)c(F)cc2c1=O,81% (inactive)
20,CC1(C)C(=O)/C(=C\c2cccnc2)C[C@]2(C)[C@H]3CC[C@@H]4[C@H]5[C@H](C(=O)/C=C/c6cccnc6)CC[C@]5(C(=O)O)CC[C@@]4(C)[C@]3(C)CC[C@@H]12,-89.5% [100 µM] (active)

row,Structure (SMILES),growth
1,C=CCCC1(C)NC(=O)NC1=O (stereo not given),89.9% (inactive)
2,COc1cc(-c2nc(SCCC(C)C)nc(Nc3ccc(S(N)(=O)=O)cc3)c2C#N)cc(OC)c1OC,50% (inactive)
3,C#CC(OC(=O)N(C)C)(c1ccccc1)c1ccc(F)cc1 (stereo not given),125% (inactive)
4,CC(=O)Nc1ccc2nc3ccc(NC(C)=O)cc3[n+](-c3ccccc3)c2c1,140% (inactive)
5,CCN(CC)c1ccc2cc(NC(=O)OCCNC(=O)CCNC(=O)[C@H](CC(C)C)NC(=O)C(C)(C)NC(=O)C(C)(C)NC(=O)[C@H](CC(C)C)NC(=O)CCNC(=O)C(C)(C)NC(=O)[C@H](CC(C)C)NC(=O)CCNC(=O)[C@@](C)(CC)NC(=O)[C@H](C)NC(=O)CCNC(=O)C(C)(C)NC(=O)[C@H](C)NC(=O)[C@@H]3CCCN3C(=O)[C@@](C)(CC)NC(=O)[C@H](Cc3ccccc3)NC(=O)C3CCCN3C(=O)C(C)(C)NC(=O)C3CCCN3C(=O)C(C)(C)NC(C)=O)c(=O)oc2c1 (stereo not given in full),-93.3% (active)
6,N#Cc1c(N2CCOCC2)nc(=S)[nH]c1-c1ccco1,47.1% (inactive)
7,CCOC(=O)c1ccc2nc(-c3c(C)nn(-c4ccccc4)c3N3CCOCC3)[nH]c2c1,147% (inactive)
8,CCOC(=O)C(=Cc1ccccc1[N+](=O)[O-])C(=O)OCC,22.1% (inactive)
9,COc1ccc(C2CC(c3cc(OC)c(OC)c(OC)c3)=NN2C(C)=O)cc1OCC(=O)Nc1nc2ccc(C(F)(F)F)cc2s1 (stereo not given),57.1% (inactive)
10,Nc1nnc(CSc2nnc3n(Cc4ccccc4)c(=O)c4c5c(sc4n23)CCCC5)s1,113% (inactive)
11,O=C1Nc2ccccc2/C1=C/C(=O)c1ccc(N2CCOCC2)cc1,102% (inactive)
12,Cc1cc(C)c(S(=O)(=O)/N=c2/n(-c3ccccc3)nc3n2CCN3C2=NCCN2)c(C)c1,92.5% (inactive)
13,CC(C)[C@H]1COC(=O)N1[C@@H]1C(=O)N([C@@H](CCC(=O)N2CCN(C3CCCC3)CC2)C(=O)N[C@@H]2CCCc3ccccc32)[C@@H]1/C=C/c1cccc(Cl)c1,54.2% (inactive)
14,CC1Cc2c(Cl)ncnc2N(C)c2ccc(O)cc21 (stereo not given),94.5% (inactive)
15,CCN(CC)CCSC(=O)C(O)(c1ccccc1)C1CCCC1 (stereo not given),120% (inactive)
16,Cn1cc(-c2nnc(-c3cn(C)c4ncc(Br)cc34)s2)c2cc(Br)ccc21,108% (inactive)
17,O=C(C[n+]1ccn(CC(OCc2ccc(Cl)cc2Cl)c2ccc(Cl)cc2Cl)c1)c1ccc(F)cc1 (stereo not given),-46.1% (active)
18,CC1=CC[C@@H]2C(C)(C)[C@@H](O)CC[C@@]2(C)[C@@H]1COc1ccc2ccc(=O)oc2c1,82.3% (inactive)
19,Brc1ccc(-c2nnc3c4[nH]ccc4ncn23)cc1,89.4% (inactive)
20,COc1ccc(/C=C(/C2=NCCN2)n2ccc3ccccc32)cc1,85.8% (inactive)
